Test results reported in PubChem BioAssay AID1558 (National Center for Advancing Translational Sciences (NCATS), 2009).
Inconclusive results are not listed. Active and inactive are the calls of the source. Calls come from the whole dose curve; as a rule, active = well fitted inhibition curve with a large enough effect; inconclusive = small, poorly fitted or top-dose-only effect; inactive = flat fitted curve, though single readings scatter.

Target: Microtubule-associated protein tau (Homo sapiens) (UniProt P10636)
Sequence (P10636 561-689 P618L limits assumed): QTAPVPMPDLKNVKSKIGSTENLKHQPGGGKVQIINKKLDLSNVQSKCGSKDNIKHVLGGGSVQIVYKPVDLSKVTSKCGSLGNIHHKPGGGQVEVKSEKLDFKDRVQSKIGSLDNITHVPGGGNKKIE
Test: Confirmation Concentration-Response Assay for Inhibitors of Tau Fibril Formation, Thioflavin T Binding
Conditions: recombinant tau K18 P301L heparin fibrillization, ThT fluorescence; series mostly up to 100 µM; activity change, negative = inhibition: at the top concentration
Method in brief: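 Heparin (20 uM final) induced fibrillization of human tau K18 P301L (15 uM unlabeled plus 0.24 uM Alexa 594-labeled, final) in 100 mM sodium acetate pH 7 with compound, 6 hr at 37 C. ThT (30 uM final) added, read after 1 hr (ex 450, em 510 nm).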

Potency, active:
Nc1cc(-c2ccccc2)c[nH]c1=O 8.91 µM
Nc1scc2c(C(=O)N3CCOCC3)nn(-c3ccccc3)c(=O)c12 11.2 µM
Cn1ncc(Cl)c1C(=O)Nc1cccc(Cl)c1 44.7 µM
NC[C@H](O)c1ccc(O)c(O)c1 5.62 µM

Activity change, negative = inhibition, inactive:
COC(=O)C1CCc2sc(NC(=O)Cc3ccccc3)c(C(=O)Nc3ccc(Cl)cc3)c21 (stereo not given) -12.6% [at 57.1 µM]
COC(=O)C1CCc2sc(N)c(C(=O)OCc3ccccc3)c21 (stereo not given) -25.7% [at 57.1 µM]
Cc1[nH]c(=O)c(C#N)cc1-c1ccncc1 -4.9%
Cc1ccc(NC(=O)N2CCN(c3ccccn3)CC2)cc1 -13.3%
COc1cccc(/C=C2/SC(=S)N(CC(=O)Nc3nnc(C)s3)C2=O)c1 4.72% [at 57.1 µM]
Cn1cc(Cl)c(C(=O)Nc2cccc(Cl)c2Cl)n1 -15.1%
